# Source: PubChem
# G9a block: inhibitors of human histone lysine methyltransferase G9a; Q96KQ7; G9a H3K9 monomethylation, AlphaScreen, 2 h; Potency, µM (doses to about 102 µM), without a hit: at the highest dose activity, negative = inhibition, most hits filed as inhibitors; 350,000 tested, 8.8% active; AID 504332; further: on the % scale 0 is the no-effect control and ±100 the full control effect; nearly all actives have a fitted effect of over 75% in size
# Target sequence (Q96KQ7 913-1193 limits assumed): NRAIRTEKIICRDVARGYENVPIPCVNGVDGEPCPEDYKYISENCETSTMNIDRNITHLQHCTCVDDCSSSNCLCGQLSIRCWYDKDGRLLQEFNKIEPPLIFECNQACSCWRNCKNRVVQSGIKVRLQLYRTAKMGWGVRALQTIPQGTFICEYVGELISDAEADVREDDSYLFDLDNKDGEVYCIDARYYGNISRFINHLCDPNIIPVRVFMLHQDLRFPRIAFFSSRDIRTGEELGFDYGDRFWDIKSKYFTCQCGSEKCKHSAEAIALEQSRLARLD
#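 Enzyme 20 nM + cpd, 15 min RT; add b-H3K9 pep 500 nM / SAM 20 uM; 2 h RT; anti-H3K9me1 Ab 0.5 ug/mL + SA donor / anti-rabbit acceptor beads 20 ug/mL each, 10 min; AlphaScreen read.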
# JMJD2A Tudor inh: inhibitors of human JMJD2A Tudor domain; AlphaScreen JMJD2A-Tudor / H3K4me3 peptide binding; Potency, µM (titrated, usually from 114 µM), for the others: top-dose activity change, negative = inhibition, most hits filed as inhibitors; 390,000 tested, 4.4% active; AID 504339; further: on the % scale 0 is the no-effect control and ±100 the full control effect; nearly all actives have a fitted effect of over 50% in size
# ALOX12 inh: ALOX12 (human) lipoxygenase inhibition. P18054. purified 12hLO, xylenol orange hydroperoxide absorbance. Potency, µM (doses to about 108 µM), without a hit: at the top dose activity change, negative = inhibition, actives largely listed as inhibitors. 580,000 tested, 1.1% active. AID 1671190; further: on the % scale 0 is the no-effect control and ±100 the full control effect
#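 Purified human 12hLO (150 nM final) in 25 mM Hepes, 0.01% Triton X-100, pH 7.0 was preincubated 15 min at room temperature with compound. Then 40 uM arachidonic acid was added, 30 min. Hydroperoxide was read by Fe-XO absorbance ratio 573/405 nm.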
# BAZ2B inh: BAZ2B (human) inhibition; Q9UIF8; AlphaScreen BAZ2B-H3K14Ac peptide displacement; Potency, µM (highest dose often 114 µM), for inactives: at the top dose activity change, negative = inhibition, usual class: inhibitors; 360,000 tested, 4.4% active; AID 504333; further: on the % scale 0 is the no-effect control and ±100 the full control effect; nearly all actives have a fitted effect of over 60% in size
#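 AlphaScreen displacement: compounds (up to 110uM) incubated 30 min at room temperature with a preformed 50 nM BAZ2B/50 nM biotinylated H3K14Ac peptide complex in PBS pH 7.4 with Tween-20. Donor and acceptor beads at 10 ug/mL final added, 20 min light-protected before reading.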
# HP1b binding inh: HP1-beta chromodomain-methylated histone interaction inhibition; AlphaScreen HP1-beta / biotin-H3K9me3 peptide binding; 390,000 tested, 0.56% active; Potency, µM (series often up to 114 µM), inactives show at the top dose activity change, negative = inhibition, most hits filed as inhibitors; P83916; AID 540317; further: nearly all actives have a fitted effect of over 70% in size
# Target sequence (P83916 whole entry, looked up): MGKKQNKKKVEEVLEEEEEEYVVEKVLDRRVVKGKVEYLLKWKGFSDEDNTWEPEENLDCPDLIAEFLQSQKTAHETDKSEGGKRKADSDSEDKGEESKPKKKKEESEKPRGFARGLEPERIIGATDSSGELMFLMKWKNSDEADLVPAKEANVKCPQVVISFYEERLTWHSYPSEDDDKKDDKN
#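 HP1-beta protein (50 nM final) preincubated 30 min at room temperature with biotinylated H3(1-18)K9me3 peptide (50 nM) in PBS pH 7.4, 0.01% Tween-20, then compound added for 30 min. AlphaScreen streptavidin donor/nickel chelate acceptor beads (10 ug/mL final), 30 min dark, luminescence read.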
# PLK1 PBD block: PLK1 (human) polo-box domain binding inhibition | P53350 | Plk1 PBD binding of FITC phosphopeptide, fluorescence polarization | Potency, µM, inactives show max response, negative = inhibition, actives largely listed as inhibitors | 360,000 tested, 2.8% active | AID 720504; further: series mostly up to about 57 µM; on the % scale 0 is the no-effect control and ±100 the full control effect; nearly all actives have a fitted effect of over 65% in size
# Starred values were filed as active, the others as inactive; ? = inconclusive; . = no result given; [ ] = remark or other dose. Sampled rows, rich in hits. Any-hit rate of the full collection: about 9%. The call rests on the fitted dose curve; in most records, active means well fitted curve in the direction sought with a large enough effect; inconclusive means small, poorly fitted or top-dose-only effect, or another doubt; inactive means no such curve, though single readings can be large; an effect the other way counts as inactive or inconclusive. Potency means the concentration at half of the fitted maximal effect.
SMILES,G9a block,JMJD2A Tudor inh,ALOX12 inh,BAZ2B inh,HP1b binding inh,PLK1 PBD block
Cc1occc1-c1nc(-c2ccccn2)no1,11%,-4%,0%,-1%,44%,-3%
O=C(NCc1ccc(/C=c2\sc3n(c2=O)CCN=3)o1)C(=O)Nc1ccccc1,50µM*,.,.,?,.,.
Cc1nnc2ccc(N3CCCCC3)nn12,10%[2.33 µM],2%,0%,1%,32%,4%
O=C(CN1C(=O)c2ccccc2C1=O)Nc1ccccc1C(F)(F)F,21%,-15%,3%,-6%,27%,-4%
Cc1cc(C)cc(NC(=O)CN(c2cccc(C)c2C)S(=O)(=O)c2ccccc2)c1,3%[59 µM],-20%,-23%,3%,24%,.
COc1ccc(CNC(=O)C2CCCN(c3nnc(C)c4c(C)n(-c5ccc(C)cc5)nc34)C2)cc1 (stereo not drawn),-30%[59 µM],-19%,7%,-21%,36%,.
O=C(NCc1ccccn1)C1CCN(S(=O)(=O)c2cccc(OC(F)(F)F)c2)CC1,.,.,12%,.,.,.
COc1cccc(C(=O)/C(C#N)=C\c2ccccc2C(F)(F)F)c1,.,.,40µM*,.,.,.
COc1ccc(-n2c(CNC(=O)COc3ccc(Cl)cc3Cl)n[nH]c2=S)cc1,7.9µM*,-6%,?,0%,73%,2%
CC(=O)N/C(=C\c1ccccc1)C(=O)OCC(=O)N1CCCCCC1,-38%,-7%,-24%,1%,18%,-8%
COc1ccc(S(=O)(=O)Nc2ccc(C)c(C)c2)cc1,.,-20%,.,.,.,.
O=C(Nc1ccccc1)c1cnc2n(c1=O)CCS2,50µM*,-7%,-15%,9%,44%,-13%
CCCCn1c(=O)cc(N2CCOCC2)[nH]c1=O,-32%,-14%,-1%,-5%,38%,1%
COc1cccc(CNS(=O)(=O)c2cc(CN3C(=O)c4cccnc4C3=O)ccc2OC)c1,16%,-18%,-4%,-28%,25%,-16%
O=C(CSc1nc2ccccc2s1)N1CCCCC1,?,-23%,7%,-3%,26%,15µM*
CCOC(=O)c1nn(-c2ccc(C)c(C)c2)c(=O)c2c(N)scc12,2µM*,22µM*,?,56µM*,-29%,17µM*
COc1ccc(C2Nc3ccccc3C(=O)N2NS(C)(=O)=O)c(OC)c1 (stereo not drawn),-3%,-13%,-16%,-1%,25%,21µM*
Fc1cccc(F)c1-c1nc2c(s1)CCc1onc(-c3ccc(Br)cc3)c1-2,.,-14%,14µM*,.,-6%,-17%
CCCc1c(C(=O)N/N=C/c2ccc3c(c2)OCO3)nnn1-c1nonc1N,.,.,5%,.,.,-3%
COc1ccc(NC(=O)NNC(=O)CCc2ccc(O)c(O)c2)cc1OC,-12%,28µM*,?,-17%,?,-6%
COc1ccc(NC(=S)N/N=C2\CC(C)(C)Oc3ccc(OC)cc32)cc1,?,-20%,?,?,-19%,-15%
COc1ccc(NC(=O)Nc2cccs2)cc1OC,45µM*,?,?,?,-24%,-19%
CS(=O)(=O)c1ccc2c(c1)sc1nc(=O)c(/C=C3/C=CC(=O)C(O)=C3)c(N)n12,5µM*,7.1µM*,0%,14µM*,16µM*,68%
O=C(O)c1ccc(CN(Cc2ccccc2)S(=O)(=O)c2ccc(Cl)cc2)cc1,-8%,?,-4%,-2%,-5%,24µM*
COc1cc2c(cc1OC)Cc1cc(OC)c(OC)cc1Cc1cc(OC)c(OC)cc1C2,-15%[2.33 µM],.,.,.,.,.
c1ccc2ncc(-n3ccnc3)cc2c1,.,.,6%,.,.,-4%
COc1ccc(NC(=O)NNC(=O)c2ccc3ccccc3c2O)cc1OC,-10%,-15%,-3%,6%,33%,0%
